Structures are written as SMILES.

The target in this test is Focal adhesion kinase 1 (Homo sapiens) (UniProt Q05397). Kind of test: PTK2 protein binding on printed compound slides – biochemical, small-molecule microarray, 635/667 nm fluorescence, BSA, DTT, primary screen (AID 1130).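 Also: composite of spot emission at 667 nm and signal to noise over triplicate slides.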 As to conditions: 635 nm fluorescence, higher = more signal.
Focal adhesion kinase 1 (Homo sapiens), sequence (Q05397 whole entry, looked up): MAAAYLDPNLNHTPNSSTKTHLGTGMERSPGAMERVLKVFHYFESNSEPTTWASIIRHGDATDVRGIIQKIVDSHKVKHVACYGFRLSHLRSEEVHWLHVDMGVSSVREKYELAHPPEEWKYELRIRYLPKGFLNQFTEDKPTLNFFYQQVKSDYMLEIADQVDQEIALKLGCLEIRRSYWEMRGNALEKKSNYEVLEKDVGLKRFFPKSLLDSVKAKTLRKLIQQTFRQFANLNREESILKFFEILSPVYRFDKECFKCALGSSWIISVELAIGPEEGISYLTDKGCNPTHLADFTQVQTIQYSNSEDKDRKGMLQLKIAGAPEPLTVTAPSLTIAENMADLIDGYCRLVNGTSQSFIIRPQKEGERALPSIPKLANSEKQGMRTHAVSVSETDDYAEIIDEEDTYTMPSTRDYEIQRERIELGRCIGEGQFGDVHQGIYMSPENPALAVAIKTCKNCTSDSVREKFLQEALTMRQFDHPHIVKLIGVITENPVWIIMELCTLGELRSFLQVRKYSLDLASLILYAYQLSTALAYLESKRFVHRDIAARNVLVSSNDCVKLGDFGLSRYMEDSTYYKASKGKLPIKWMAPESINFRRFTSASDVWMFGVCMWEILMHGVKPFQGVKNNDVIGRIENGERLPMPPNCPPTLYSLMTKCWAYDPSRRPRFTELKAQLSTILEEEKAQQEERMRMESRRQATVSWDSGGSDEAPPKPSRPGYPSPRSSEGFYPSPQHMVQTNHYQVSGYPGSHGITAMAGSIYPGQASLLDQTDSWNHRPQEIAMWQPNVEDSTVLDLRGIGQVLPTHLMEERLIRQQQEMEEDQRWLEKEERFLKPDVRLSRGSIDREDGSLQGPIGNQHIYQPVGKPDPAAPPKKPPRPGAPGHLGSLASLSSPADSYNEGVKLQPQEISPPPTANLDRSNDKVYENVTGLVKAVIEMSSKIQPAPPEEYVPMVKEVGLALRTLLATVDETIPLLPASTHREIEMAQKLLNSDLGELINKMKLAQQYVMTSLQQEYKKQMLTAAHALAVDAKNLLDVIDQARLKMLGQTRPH
In turn, `O=C(O)C1=CC[C@H]2C(=O)N(c3ccccc3)C(=O)[C@@H]12` gave a composite z-score of 0.424.
Regarding `CCc1cccc(NC(=O)O[C@H]2[C@H](OC(=O)Nc3ccccc3-c3ccccc3)[C@H](OC(=O)Nc3ccccc3-c3ccccc3)[C@@H](OC)O[C@@H]2CO)c1`, the composite z-score turned out to be 0.775.
The value for `C=C(COC)/C(=C/C[C@@H](OC(C)=O)c1cccc(OCCO)c1)c1cnc2ccccc2c1` was -0.012; that for `Cc1ccc(S[C@]2(C(=O)NCc3ccccc3)CC(=O)N(Cc3ccccc3C(F)(F)F)[C@@H]2c2ccc(CO)cc2I)cc1` was 0.258.
Next, `COCCOC(=O)N1C(=O)[C@@]2(c3cc(C#CC4(O)CCCCCC4)ccc31)[C@H](C(N)=O)[C@H]1C(=O)O[C@H](c3ccccc3)[C@H](c3ccccc3)N1[C@@H]2c1ccc(OCCO)cc1`: 0.428.
Next, `COc1c(C)cc(-c2cc3c(c(CCc4ccccc4)n2)[Si](C(C)C)(C(C)C)O[C@H]3c2ccccc2)cc1C`: -0.191.
Compound `COC(=O)[C@@]1(Cc2ccc(F)cc2)[C@H]2c3cc(C(=O)N(C)C)n(Cc4cccc5ccccc45)c3C[C@H]2CN1C(=O)c1ccccc1` showed a composite z-score of 0.705.
The value for `CC(C)C[C@@H]1NC(=O)[C@@H]2C[C@H](C(=O)NCCCCCNC(=O)CS)[C@H](c3ccc(O)cc3)N2C1=O` was 0.322; that for `C=C[C@@H](CO)NS(=O)(=O)c1ccc(Br)cc1` was 0.169.
The value for `COC(=O)[C@@]1(Cc2ccc(F)cc2)[C@H]2c3cc(C(=O)N(C)C)n(CCF)c3C[C@H]2CN1C(=O)c1ccccc1` was 0.0655.
`COC(=O)[C@@]1(Cc2ccccc2)[C@H]2c3cc(C(=O)N(C)C)n(Cc4nc5ccccc5[nH]4)c3C[C@H]2CN1C(=O)c1ccccc1` returned a composite z-score of 0.872.
`C=C(C(=O)CC[C@@H](OC(=O)c1ccccc1-c1ccccc1C(=O)O)c1ccc(OCCO)cc1)C(C)C` came in with a composite z-score of -0.118.
Next, `COCCOC(=O)N1C(=O)[C@@]2(c3cc(C#CCCO)ccc31)[C@H](C(=O)N1CCN(c3ncccn3)CC1)[C@H]1C(=O)O[C@H](c3ccccc3)[C@H](c3ccccc3)N1[C@@H]2c1ccc(OCCO)cc1`: -0.293; `O=C1OC[C@@H](c2ccccc2)n2cc(/C=C/c3ccccc3)cc21`: -0.102.
Next, `CCOC(=O)C[C@H]1[C@H](OC(=O)c2cc3ccccc3oc2=O)[C@@H](NC(=O)Cc2ccc(OC)cc2)c2cc(OCCCO)ccc2N1C(=O)Cc1ccc(OC)cc1`: 0.122.
Next, `C=CCN1C(=O)[C@@]2(O[C@@H](CCO)[C@H]([Si](C)(C)c3ccc(OC)cc3)[C@H]2C)c2cc(N3CCCCC3=O)ccc21`: -0.19.
Turning to `COc1ccc(CCNC(=O)[C@@]2(C)c3ccccc3C(=O)N(Cc3ccc(OC(F)(F)F)cc3)[C@H]2c2ccc(CO)cc2)cc1`, the composite z-score is 1.13.
The compound `COC(=O)[C@@]1(Cc2ccccc2)[C@H]2c3cc(C(=O)N(C)C)n(CCF)c3C[C@H]2CN1C(=O)c1ccccc1` showed a composite z-score of 0.326.
The value for `COc1ccc(NN2C(C(O)c3ccc(F)cc3)C=CC3C(=O)N(C4CCCCC4)C(=O)C32)cc1` (stereo not given) was 0.382; that for `COC(=O)[C@@]1(Cc2ccc(F)cc2)[C@H]2c3cc(C(=O)N(C)C)n(Cc4ccsc4Br)c3C[C@H]2CN1C(=O)c1ccccc1` was 1.96.
The value for `COc1ccc(NN2C(C(O)c3ccccc3)C=CC3C(=O)N(C4CCCCC4)C(=O)C32)cc1` (stereo not given) was 0.82; that for `C=CC[C@H](OC(=O)Nc1ccc(SC)cc1)c1ccc(O)c(F)c1` was -0.502; that for `CO[C@H]1O[C@H](CO)[C@@H](OC(=O)CCc2ccccc2)[C@@H]2OC(=O)[C@@H](Cc3ccc4ccccc4c3)C/C=C/C[C@H](Cc3ccc4ccccc4c3)C(=O)O[C@@H]12` was 0.138.
Next, `COC(=O)[C@H](Cc1ccccc1)N1CC(C)(OC)O[C@@H](Cc2ccccc2)[C@H]1/C=C/C1CC1` (stereo not given in full): 0.0639; `C[C@H]1C2[C@H](Cc3ccccc3)NC(=O)[C@]23C(=O)N[C@@H](Cc2ccccc2)C(=O)N2CCC[C@H]2C(=O)NC/C=C/CC/C=C/C3[C@@H]2O[C@]12C` (stereo not given in full): -0.153; `C=C(C(=O)CC[C@@H](OC(=O)c1ccccc1-c1ccccc1C(=O)O)c1cccc(OCCO)c1)C(C)C`: -0.285.
Take `C=C(CCCC)C(=O)CC[C@H](OC(=O)c1ccccc1-c1ccccc1C(=O)O)c1cccc(OCCO)c1`: the composite z-score was -0.194.
Next, `C=C(CCCC)/C(=C/C[C@@H](OC(C)=O)c1cccc(OCCO)c1)c1cc(C(=O)OC)ccc1OC`: 0.0738; `CCCCCN1CC=CC23O[C@@H]4/C=C\CCCOC(=O)C4[C@H]2C(=O)N(CCO)[C@@H]3C1=O` (stereo not given in full): 1.15.
Next, `O=C1NC(=O)C2C1C=CC(C(O)C1CCCCC1)N2Nc1ccccn1` (stereo not given): 0.113.
Next, `COC(=O)C1(CC(C)C)C=C2C(=C(C)C(=O)C2C)CN1` (stereo not given): 0.183; `Cc1ccc(N2C(=O)c3ccccc3[C@@H](C(=O)NCCN3CCOCC3)[C@@H]2c2ccc(CO)cc2)nc1`: -0.317; `COCCOC(=O)N1C(=O)[C@@]2(c3cc(C#CCNC(N)=O)ccc31)[C@H](c1ccc(O)cc1)N1[C@H](c3ccccc3)[C@H](c3ccccc3)OC(=O)[C@H]1[C@@H]2C(=O)N1CCc2cc(OC)c(OC)cc2C1`: 1.33.
For the compound `O=C(NC1CC1)[C@@H]1c2ccccc2C(=O)N(C2CCCCC2)[C@H]1c1ccc(CO)cc1`, the composite z-score is 0.498.
Turning to `COc1ccc([Si](C)(C)[C@@H]2[C@@H](CC(=O)N(CCO)Cc3ccccc3)O[C@]3(C(=O)N(Cc4cccc(I)c4)c4ccccc43)[C@H]2C)cc1`, the composite z-score was -0.14.

The values are drawn from PubChem BioAssay.
